Pin1 inhibitor – human Pin1 inhibition; Q13526; Pin1 FP peptide displacement, HiFluor488, 10 min; Potency, µM (highest dose often 115 µM), most hits filed as inhibitors; 0.009% of 390,000 active; AID 504891; active means well fitted inhibition curve with a large enough effect in the polarisation, with a control signal flat, not every such curve was filed as active; inconclusive means small, poorly fitted or top-dose-only effect, or effect the other way, or a change in a side signal; inactive means no such curve, though single readings can be large or run the other way; the % refers to the polarisation
BCR signal inh – chronic active BCR signaling inhibition; ABC-DLBCL IkBa-CBG/CBR reporter, luminescence ratio, 4 h; Potency, µM (doses to about 46.1 µM), most hits filed as inhibitors; 0.05% of 340,000 active; active means well fitted inhibition curve with a large enough effect in the signal ratio, with a control signal flat, not every such curve was filed as active; inconclusive means small, poorly fitted or top-dose-only effect, or effect the other way, or a change in a side signal; the % refers to the signal ratio
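TMD8 human ABC-DLBCL cells with doxycycline-inducible IκBα–green luciferase fusion and unfused red luciferase, in 0.5% FBS medium; compounds up to 46 uM, 4 h at 37C. Green/red luminescence ratio, filter-overlap corrected, fitted to concentration-response curves.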
Anesthetic bind – binds horse apoferritin like a general anesthetic; 0.074% of 350,000 active; apoferritin/1-aminoanthracene competitive binding, fluorescence; Potency, µM (highest dose often 77.5 µM), most hits filed as inhibitors; P02791; further: nearly all actives have a fitted effect of over 20% in size
Target sequence (P02791 2-175 limits assumed): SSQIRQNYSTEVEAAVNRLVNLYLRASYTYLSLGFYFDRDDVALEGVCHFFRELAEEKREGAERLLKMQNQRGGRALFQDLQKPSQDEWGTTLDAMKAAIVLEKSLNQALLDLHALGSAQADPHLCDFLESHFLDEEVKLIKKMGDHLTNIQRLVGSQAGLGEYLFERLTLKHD
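Apoferritin-based anesthetic binding model; compound displacement of fluorescent 1-AMA measured as endpoint fluorescence after 10 minutes at room temperature, scaled to free-ligand and complex controls.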
Tb PGK inh – T. brucei PGK inhibition; PGK/GAPDH coupled, Kinase-Glo luminescence, 60 min; Potency, µM (doses to about 57.5 µM), actives largely listed as inhibitors; P07378; 0.043% of 380,000 active; further: nearly all actives have a fitted effect of over 60% in size
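Recombinant glycosomal PGK reaction used 1,3-bisphosphoglycerate generated in-well by GAPDH (100nM final) in 100mM TEA pH 7.6, 5mM MgCl2, 0.01% Tween-20. After 60 minutes at room temperature, ATP was read by Kinase-Glo Plus luminescence end-point.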
B2AR arrestin – agonists driving beta-arrestin recruitment to human beta2-adrenergic receptor | P07550 | beta-arrestin recruitment to beta2AR, cell-based reporter | Potency, µM (top dose mostly 46.1 µM), usual class: activators | 0.02% of 330,000 active | AID 492947; further: nearly all actives have a fitted effect of over 65% in size
FEN1 inh-1 – blocks human flap endonuclease 1; P39748; Recombinant FEN1 flap cleavage, fluorescence, 15 min; Potency, µM (titrated, usually from 114 µM), hits mostly inhibitors; 0.35% of 390,000 active; further: nearly all actives have a fitted effect of over 65% in size
Target sequence (P39748 whole entry, looked up): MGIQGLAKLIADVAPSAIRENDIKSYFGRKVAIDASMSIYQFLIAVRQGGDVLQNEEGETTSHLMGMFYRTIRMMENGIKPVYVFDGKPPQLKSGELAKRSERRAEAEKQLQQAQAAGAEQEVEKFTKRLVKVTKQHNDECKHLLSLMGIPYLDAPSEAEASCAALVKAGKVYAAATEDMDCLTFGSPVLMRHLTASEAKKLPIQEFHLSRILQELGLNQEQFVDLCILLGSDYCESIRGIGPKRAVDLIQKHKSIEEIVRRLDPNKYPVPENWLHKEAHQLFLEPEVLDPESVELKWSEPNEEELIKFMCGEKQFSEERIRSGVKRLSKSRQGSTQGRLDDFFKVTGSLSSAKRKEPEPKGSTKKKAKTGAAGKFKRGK
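Steps: FEN1 (10 nM) dispensed; compound added by pin tool; 15 min at room temperature; substrate added to 50 nM final; reads at 0 min and 15 min; data normalized and fitted (four-parameter Hill).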
FEN1 inh-2 – FEN1 inhibition, cherry-pick retest; shares compounds with FEN1 inh-1; FEN1 flap cleavage, TAMRA/BHQ2 fluorogenic DNA substrate; Potency, µM, usual class: inhibitors; 79% of 880 active; AID 720498; further: nearly all actives have a fitted effect of over 60% in size
Each line names hits and unclear results; the compound was inactive in the other large screens (follow-up assays come after a bar, where shown). Sampled rows, rich in hits. Any-hit rate of the full collection: about 0.45%. Unless noted, the call rests on the fitted dose curve; in most records, active means well fitted curve in the direction sought with a large enough effect; inconclusive means small, poorly fitted or top-dose-only effect, or another doubt; inactive means no such curve, though single readings can be large; an effect the other way counts as inactive or inconclusive.

CCOCCc1nn2c(=O)cc(COC(=O)Cc3ccccc3)nc2s1	Anesthetic bind inconclusive (no result: BCR signal inh, B2AR arrestin)
NCCc1cc(O)c(O)cc1O	Pin1 inhibitor inconclusive, FEN1 inh-1 25µM (no result: BCR signal inh, B2AR arrestin) | FEN1 inh-2 inconclusive
COc1ccc(-c2nc(C)c(CCNC(=O)C(=O)Nc3c(C)cccc3C)s2)cc1OC	Anesthetic bind inconclusive (no result: BCR signal inh, B2AR arrestin)
Cc1ccc(S(=O)(=O)NN)c(C)c1N1CCCC1=O	none
COc1ccc(CCN)cc1O	none (no result: BCR signal inh, Anesthetic bind, B2AR arrestin)
COc1ccc(CN2C(=O)NC(=O)/C(=C\c3cc(OC)c(OC)c(OC)c3)C2=O)cc1	Anesthetic bind inconclusive
CCOC(=O)C1CCCN(c2ccc([N+](=O)[O-])c3nonc23)C1 (stereo not drawn)	Pin1 inhibitor inconclusive, BCR signal inh inconclusive, FEN1 inh-1 inconclusive | FEN1 inh-2 67
Cc1cccn2c(=O)cc(COc3cccc(NC(=O)COc4ccc(F)cc4)c3)nc12	none (no result: BCR signal inh, B2AR arrestin)
O=C1NC(=O)N(Cc2ccc(F)cc2)C(=O)/C1=C\c1ccc(N2CCCC2)cc1	Pin1 inhibitor inconclusive, FEN1 inh-1 inconclusive
O=C1NC(=O)N(Cc2ccc(F)cc2)C(=O)/C1=C\c1ccc([N+](=O)[O-])s1	Pin1 inhibitor 10µM, BCR signal inh inconclusive, FEN1 inh-1 25µM | FEN1 inh-2 6.7
COC(=O)c1nc(-c2ccc3c(n2)C(=O)C(N)=C(OC)C3=O)c(N)c(-c2ccc(OC)c(OC)c2O)c1C	Pin1 inhibitor inconclusive, BCR signal inh inconclusive, FEN1 inh-1 16µM | FEN1 inh-2 38
CC[n+]1c(-c2ccccc2)c2cc(N)ccc2c2ccc(N)cc21	Pin1 inhibitor inconclusive, FEN1 inh-1 13µM (no result: BCR signal inh, B2AR arrestin) | FEN1 inh-2 17
Cc1cc(C=C(C#N)C#N)ccc1N1CCCC1	Pin1 inhibitor inconclusive, Anesthetic bind inconclusive, FEN1 inh-1 inconclusive | FEN1 inh-2 76
O=C(Cc1cc(=O)oc2cc(O)ccc12)NN=Cc1ccc(N(CCCl)CCCl)cc1	Pin1 inhibitor inconclusive, FEN1 inh-1 32µM (no result: BCR signal inh, Anesthetic bind, B2AR arrestin) | FEN1 inh-2 38
CCc1ccccc1NC(=O)C(CC)Oc1ccccc1-c1nnc(-c2ccccc2)o1 (stereo not drawn)	none (no result: BCR signal inh, B2AR arrestin)
CCOc1cc2[nH]c(=O)n(CCCC(=O)N3CCN(c4cccc(Cl)c4)CC3)c(=O)c2cc1OCC	Anesthetic bind inconclusive (no result: B2AR arrestin)
N#CC(C#N)=Cc1ccc(N2CCOCC2)cc1	Pin1 inhibitor inconclusive
COC1C(C)OC(OC2CC(C)(O)Cc3cc4c(c(O)c32)C(=O)c2c(O)cc3c(c2C4=O)OC2OC3(C)C(O)C(N(C)C)C2O)C(OC)C1(C)OC (stereo not drawn)	Pin1 inhibitor inconclusive, FEN1 inh-1 16µM (no result: BCR signal inh, Anesthetic bind, B2AR arrestin) | FEN1 inh-2 4.8
Cc1ccc(C(=O)c2cn(CC(=O)Nc3ccc(C(C)C)cc3)c3nc(C)ccc3c2=O)cc1	none (no result: BCR signal inh, B2AR arrestin)
CC(C)CS(=O)(=O)C1=NN2C(=N)/C(=C\c3ccc(OC(=O)c4ccco4)cc3)C(=O)N=C2S1	Pin1 inhibitor inconclusive, Anesthetic bind inconclusive | FEN1 inh-2 inconclusive
COc1ccc(/C=C2/C(=O)N(Cc3ccco3)C(=O)N(C(C)C)C2=O)cc1	Pin1 inhibitor inconclusive, Tb PGK inh inconclusive, FEN1 inh-1 inconclusive | FEN1 inh-2 27
CC(Oc1ccccc1)C(=O)Nc1ccc(C(=O)OCc2cc(=O)n3nc(C4CC4)sc3n2)cc1 (stereo not drawn)	Pin1 inhibitor inconclusive (no result: BCR signal inh, B2AR arrestin)
CCN(CC)CCNc1ccc(CO)c2sc3ccccc3c(=O)c12	BCR signal inh inconclusive, FEN1 inh-1 32µM | FEN1 inh-2 34
O=C1NC(=O)N(c2cccc(Cl)c2)C(=O)/C1=C\c1ccc(Sc2nc3ccccc3[nH]2)o1	Pin1 inhibitor inconclusive, BCR signal inh inconclusive, Tb PGK inh inconclusive, FEN1 inh-1 45µM | FEN1 inh-2 inconclusive
CC1CCCN(c2ccc(C(=O)N3CCC4(CC3)OCCO4)cc2[N+](=O)[O-])C1 (stereo not drawn)	none
CC(=O)c1ccc(NC(=O)COc2ccc3c(c2)OCO3)cc1	BCR signal inh inconclusive

Screening data (PubChem)
